Assay results from PubChem BioAssay AID624255 (Broad Institute, 2012).
Among all 77,000 compounds or so, about 4,600 (6%) were called active. About 1% were inconclusive and are not listed. The entries come from a sample that favours actives as a whole. Values without a mark were called inactive.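 How the source made its calls: active means mean inhibition above about 93%, with at least 55% of replicates each passing it (limit read from the data, passing the limit was not always enough); inconclusive means only one of those two conditions holds; inactive means neither condition holds.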

Assay: growth inhibition of T. cruzi in host fibroblasts – cell-based, beta-gal Tulahuen parasites, NIH3T3 host, luminescence, primary screen (AID 624255)
Details: T. cruzi beta-gal in NIH3T3, GalScreen luminescence, 90 h; at 8.34 µM; active compounds read high

Compound | inhibition
C[C@@H]1CCCCO[C@@H](CN(C)S(C)(=O)=O)[C@@H](C)CN([C@@H](C)CO)C(=O)c2cc(NS(=O)(=O)c3ccc(Cl)cc3)ccc2O1 | 46.7%
COc1ccc(NC(=O)Nc2ccc3c(c2)[C@H]2C[C@H](CC(=O)NC4CCCCC4)O[C@H](CO)[C@H]2O3)cc1 | -22.1%
C[C@@H]1CN([C@@H](C)CO)C(=O)c2cccc(NC(=O)Nc3cccc4ccccc34)c2O[C@H]1CN(C)S(=O)(=O)c1ccccc1 | 41.2%
CCS(=O)(=O)Nc1ccc2c(c1)C(=O)N(C)C[C@@H](OC)[C@@H](C)CN(C(=O)COC)[C@H](C)CO2 | -5.98%
COc1ccc(S(=O)(=O)Nc2ccc3c(c2)C(=O)N(C)C[C@@H](OC)[C@H](C)CN(C(=O)NC(C)C)[C@H](C)CO3)cc1 | -70.7%
CCCC#Cc1cnc2c(c1)C(=O)N([C@H](C)CO)C[C@H](C)[C@@H](CN(C)S(=O)(=O)c1ccccc1)O2 | 75.2%
COc1ccc(NC(=O)Nc2ccc3c(c2)C(=O)N([C@H](C)CO)C[C@H](C)[C@@H](CN(C)S(=O)(=O)c2ccc(OC)cc2)OCCCC[C@H](C)O3)cc1 | -12%
COCC(=O)N1C[C@H]2[C@@H](c3ccccc31)[C@@H](CO)N2Cc1ccccc1 | -14.2%
Cc1ccc(S(=O)(=O)Nc2ccc3c(c2)C(=O)N([C@H](C)CO)C[C@@H](C)[C@H](CN(C)Cc2ccccc2)OCCCC[C@H](C)O3)cc1 | 85.7%
COc1ccc(NC(=O)Nc2ccc3c(c2)C(=O)N([C@H](C)CO)C[C@H](C)[C@@H](CN(C)Cc2ccc(C(=O)O)cc2)OCCCC[C@H](C)O3)cc1 | 51%
Cc1cccc(-c2ccc([C@@H]3[C@H](CO)N4CCCCN(Cc5ccncc5)C[C@@H]34)cc2)c1 | 92%
C[C@@H]1CN([C@H](C)CO)C(=O)c2cc(NC(=O)Nc3ccc(F)cc3)ccc2O[C@@H](C)CCCCO[C@H]1CN(C)Cc1ccc(Cl)c(Cl)c1 | 102% (active)
CC(C)NC(=O)N(C)C[C@H]1OCCCC[C@H](C)Oc2ccc(NC(=O)Nc3ccc(C(F)(F)F)cc3)cc2C(=O)N([C@H](C)CO)C[C@@H]1C | 36.4%
C[C@@H]1CN([C@@H](C)CO)S(=O)(=O)c2ccc(C#CCN(C)C)cc2O[C@@H]1CN(C)C(=O)CC1CC1 | 27.9%
COc1ccccc1CNC(=O)C[C@@H]1CC[C@H](NC(=O)CN(C)C)[C@@H](CO)O1 | 18.4%
O=C(Cc1ccncc1)Nc1ccc2c(c1)[C@@H]1C[C@H](CC(=O)N3CCCCC3)O[C@H](CO)[C@@H]1O2 | 14.2%
COCC#Cc1ccc2c(c1)O[C@@H](CN(C)S(C)(=O)=O)[C@H](C)CN([C@H](C)CO)S2(=O)=O | 2.15%
O=C(NC1CCC1)[C@H]1[C@H](CO)[C@H]2Cn3c(ccc(C4=CCCCC4)c3=O)[C@@H]1N2CC1CC1 | -4.56%
CO[C@H]1CN(C)C(=O)c2ccc(NC(=O)C3CC3)cc2OC[C@@H](C)N(C(=O)CN2CCOCC2)C[C@H]1C | -43.7%
CCNC(=O)Nc1ccc2c(c1)C(=O)N(C)[C@H]1CC[C@H](CC(=O)NCC3CCCCC3)O[C@@H]1CO2 | 25.8%
O=C(Cc1ccccc1)N1CC[C@@H]2[C@H](CO)Nc3ccc(-c4ccccc4)cc3[C@@H]21 | 81.9%

Compound | inhibition
COc1ccccc1C#Cc1ccc([C@@H]2[C@H](CO)N3CCCCN(C(=O)C4CCCC4)C[C@@H]23)cc1 | 109% (active)
CCc1cnc(N2[C@H](C#N)[C@H](c3ccc(C4=CCCC4)cc3)[C@@H]2CO)s1 | 101% (active)
CN1C(=O)c2cc(NC(=O)c3cnccn3)ccc2OC[C@@H]2O[C@@H](CC(=O)N[C@H]3CCN(Cc4ccccc4)C3)CC[C@H]21 | 109% (active)
CC(C)NC(=O)Nc1ccc2c(c1)CC(=O)N([C@@H](C)CO)C[C@@H](C)[C@H](CN(C)CC1CC1)O2 | 14.2%
C[C@@H]1CCCCO[C@H](CN(C)C(=O)Nc2ccc(C(F)(F)F)cc2)[C@@H](C)CN([C@@H](C)CO)C(=O)c2cc(NC(=O)Nc3cccc4ccccc34)ccc2O1 | 87.4%
Cc1ccc(S(=O)(=O)N(C)C[C@@H]2OCCCC[C@@H](C)Oc3ccc(NC(=O)C4CCCCC4)cc3C(=O)N([C@H](C)CO)C[C@H]2C)cc1 | 24%
C[C@@H](NC(=O)C[C@@H]1CC[C@@H](NC(=O)C2CCOCC2)[C@@H](CO)O1)c1ccccc1 | 9.21%
CO[C@@H]1CC[C@@H]2CCOc3ccc(C#N)cc3C(=O)N(C)C[C@@H](C)C(=O)N(C)C[C@@H]1O2 | 9.86%
COc1ccc(NC(=O)N[C@H]2C=C[C@H](CC(=O)NCc3ccccn3)O[C@H]2CO)cc1 | -16.1%
CN1C(=O)c2cc(NC(=O)c3cnccn3)ccc2OC[C@@H]2O[C@H](CC(=O)N[C@@H]3CCN(Cc4ccccc4)C3)CC[C@@H]21 | 105% (active)
COc1ccc(NC(=O)Nc2ccc3c(c2)C(=O)N([C@H](C)CO)C[C@H](C)[C@@H](CN(C)C(=O)Nc2ccc(OC)cc2)OCCCC[C@H](C)O3)cc1 | -4.89%
CS(=O)(=O)N1[C@H](C(=O)NCc2ccncc2)[C@@H](CO)[C@@H]2Cn3c(ccc(C4=CCCCC4)c3=O)[C@@H]21 | 58.6%
COc1cccc(S(=O)(=O)N2CCCCN3[C@H](CO)[C@H](c4ccc(C#CC5CC5)cc4)[C@H]3C2)c1 | 118% (active)
CO[C@H]1CN(C)C(=O)c2cc(NC(=O)C3CCCCC3)ccc2OC[C@H](C)N(C(=O)c2ccccc2)C[C@H]1C | 7.09%
C[C@H](NC(=O)C[C@H]1CC[C@H]2[C@@H](COC[C@H](O)CN2C(=O)Nc2cc(Cl)cc(Cl)c2)O1)c1ccccc1 | 20.2%
O=C(C[C@@H]1CC[C@H](NC(=O)Cc2ccccn2)[C@H](CO)O1)NCCc1ccncc1 | -62.5%
CN1C(=O)c2cc(NC(=O)Nc3ccccc3F)ccc2OC[C@H]2O[C@H](CC(=O)NCc3ccc(-c4ccccc4)cc3)CC[C@H]21 | 101% (active)
CN1c2ccc(-c3ccccc3)cc2[C@@H]2[C@@H](CCN2C(=O)NC2CCCC2)[C@H]1CO | 6.51%
OC[C@H]1[C@@H](c2ccc(C#CC3(O)CCCC3)cc2)[C@H]2CN(Cc3cncnc3)CCCCN21 | 60.8%
CO[C@H]1CN(C)C(=O)c2cc(NC(=O)C3CCC3)ccc2OC[C@H](C)N(C)C[C@H]1C | 17%
O=C(Nc1ccccc1)N1CCCCN2[C@H](CO)[C@@H](c3ccc(-c4ccccc4F)cc3)[C@H]2C1 | 45.9%

Compound | inhibition
C[C@@H]1CN([C@H](C)CO)C(=O)c2cc(NS(=O)(=O)c3cccs3)ccc2O[C@@H](C)CCCCO[C@@H]1CN(C)S(=O)(=O)c1ccc(Cl)cc1 | 109% (active)
O=C(NCc1cccc(F)c1)[C@H]1[C@H](CO)[C@H]2Cn3c(cccc3=O)[C@@H]1N2 | 23.3%
CN(C)C(=O)C[C@@H]1CC[C@H]2[C@@H](COC[C@H](O)CN2C(=O)c2ccncc2)O1 | 24.8%
C[C@@H]1CN([C@H](C)CO)C(=O)c2cc(NS(=O)(=O)c3cccs3)ccc2O[C@@H](C)CCCCO[C@H]1CN(C)Cc1ccc(C(F)(F)F)cc1 | 97.6% (active)
CCC(=O)N(C)C[C@H]1Oc2cc(-c3ccccc3F)ccc2S(=O)(=O)N([C@H](C)CO)C[C@@H]1C | 81.3%
CCCN(C)C[C@@H]1Oc2cc(C#Cc3ccc(F)cc3)ccc2S(=O)(=O)N([C@H](C)CO)C[C@H]1C | 100% (active)
Cn1cnc(S(=O)(=O)N2CC[C@@H]3[C@H]2c2cc(C#Cc4cccc(F)c4)ccc2N[C@@H]3CO)c1 | -22.2%
C[C@@H]1CN([C@H](C)CO)C(=O)c2cc(C#CCN(C)C)cnc2O[C@H]1CN(C)C(=O)NC1CCCC1 | -10.7%
CCCNC(=O)[C@H]1[C@H](CO)[C@H]2Cn3c(ccc(C4=CCCC4)c3=O)[C@H]2N1C(=O)CC | 6.67%
COc1ccc(S(=O)(=O)N2CCCCN3[C@H](CO)[C@@H](c4ccc(C#CC(C)C)cc4)[C@H]3C2)cc1 | 106% (active)
COc1ccccc1-c1ccc([C@@H]2[C@@H](CO)N3CCCCN(S(=O)(=O)c4cn(C)cn4)C[C@H]23)cc1 | 42.2%
C[C@@H]1CN([C@@H](C)CO)C(=O)Cc2cc(NC(=O)Cc3ccccc3)ccc2O[C@@H]1CN(C)Cc1ccc(Oc2ccccc2)cc1 | 12.2%
O=C(Nc1ccc2c(c1)[C@@H]1C[C@H](CC(=O)N3CCOCC3)O[C@@H](CO)[C@@H]1O2)c1ccc2c(c1)OCO2 | 103% (active)
C[C@H](CO)N1C[C@H](C)[C@H](CN(C)Cc2ccc(C(F)(F)F)cc2)OCCCC[C@H](C)Oc2ccc(NS(=O)(=O)c3ccc(Cl)cc3)cc2C1=O | 98.6% (active)
C[C@@H]1CN([C@H](C)CO)C(=O)c2cc(C#CCN(C)C)cnc2O[C@H]1CN(C)C(=O)Cc1ccncc1 | 67.2%
C[C@@H]1CCCCO[C@@H](CN(C)C(=O)Nc2ccc(F)cc2)[C@H](C)CN([C@@H](C)CO)C(=O)c2cc(NS(C)(=O)=O)ccc2O1 | 23.8%
C[C@@H]1CN([C@H](C)CO)S(=O)(=O)c2ccc(-c3ccccc3)cc2O[C@@H]1CN(C)C(=O)C1CC1 | 84.2%
COc1ccc(C#Cc2cnc3c(c2)C(=O)N([C@H](C)CO)C[C@H](C)[C@@H](CN(C)C)O3)cc1 | 29.3%
CC(=O)Nc1ccc2c(c1)C(=O)N(C)[C@H]1CC[C@H](CC(=O)NCc3ccccc3Cl)O[C@H]1CO2 | -40.6%
C[C@@H]1CN([C@H](C)CO)C(=O)Cc2cc(NC(=O)Nc3ccccc3)ccc2O[C@@H]1CN(C)Cc1ccc(C(F)(F)F)cc1 | 86.5%
O=C(NC[C@@H]1[C@H](c2ccccc2)[C@H](CO)N1CC1CCCC1)c1cccnc1 | 15.8%
